According to PubChem BioAssay AID1159580 (chemical genetic matrix, 2015):
Hit rate of the full screen: of about 5,500 compounds, about 2,000 (36%) were called active. Not shown: some 18% with an inconclusive outcome. Cut-off read from the data, not from the text of the source: active = normalized growth mostly below about 0.91 (no sharp cut-off); inconclusive = no clear call, values can overlap the other calls; inactive = mostly above about 0.92. The list shows a part of the results.

Test: chemical genetic growth profiling, strain panel (AID 1159580);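 note: tested at 20 µM; growth read once vehicle control cultures reached saturation at 30 °C; 1 = growth at the plate median or of vehicle wells; lower values mean less growth of the strain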
Details: growth OD
[1] = S. cerevisiae deletion strains, locus YAL013W, strain DEP1, stronger effect = lower value
[2] = S. cerevisiae deletion strains, locus YAL040C, strain CLN3, stronger effect = lower value
[3] = S. cerevisiae deletion strains, locus YCL061C, strain MRC1 (second series), stronger effect = lower value
[4] = S. cerevisiae deletion strains, locus YDR363W, strain ESC2, stronger effect = lower value
[5] = S. cerevisiae deletion strains, locus YER002W, strain NOP16, stronger effect = lower value
[6] = S. cerevisiae deletion strains, locus YJR075W, strain HOC1, stronger effect = lower value
[7] = S. cerevisiae deletion strains, locus YMR263W, strain SAP30, stronger effect = lower value
[8] = S. cerevisiae deletion strains, locus YMR307W, strain GAS1, stronger effect = lower value
[9] = S. cerevisiae deletion strains, locus YNL153C, strain GIM3, stronger effect = lower value
[10] = S. cerevisiae deletion strains, locus YNL175C, strain NOP13, stronger effect = lower value
[11] = S. cerevisiae deletion strains, locus YNL197C, strain WHI3, stronger effect = lower value
[12] = S. cerevisiae deletion strains, locus YNL224C, strain SQS1, stronger effect = lower value
[13] = S. cerevisiae deletion strains, locus YNL322C, strain KRE1, stronger effect = lower value
[14] = S. cerevisiae deletion strains, locus YOR083W, strain WHI5 (second series), stronger effect = lower value
[15] = S. cerevisiae deletion strains, locus YPL055C, strain LGE1, stronger effect = lower value
[16] = S. cerevisiae deletion strains, locus YBR229C, strain ROT2, stronger effect = lower value
[17] = S. cerevisiae deletion strains, locus YDL101C, strain DUN1, stronger effect = lower value
[18] = S. cerevisiae deletion strains, locus YDR150W, strain NUM1, stronger effect = lower value
[19] = S. cerevisiae deletion strains, locus YEL061C, strain CIN8, stronger effect = lower value
[20] = S. cerevisiae deletion strains, locus YGR078C, strain PAC10, stronger effect = lower value
[21] = S. cerevisiae deletion strains, locus YHR030C, strain SLT2, stronger effect = lower value
[22] = S. cerevisiae deletion strains, locus YHR087W, strain rtc3, stronger effect = lower value
[23] = S. cerevisiae deletion strains, locus YJL187C, strain SWE1, stronger effect = lower value
[24] = S. cerevisiae deletion strains, locus YJR043C, strain POL32, stronger effect = lower value
[25] = S. cerevisiae deletion strains, locus YLR039C, strain RIC1, stronger effect = lower value
[26] = S. cerevisiae deletion strains, locus YLR058C, strain SHM2 (second series), stronger effect = lower value
[27] = S. cerevisiae deletion strains, locus YLR085C, strain ARP6, stronger effect = lower value
[28] = S. cerevisiae deletion strains, locus YLR262C, strain YPT6, stronger effect = lower value
[29] = S. cerevisiae deletion strains, locus YML094W, strain GIM5, stronger effect = lower value
[30] = S. cerevisiae deletion strains, locus YMR219W, strain ESC1, stronger effect = lower value
[31] = S. cerevisiae deletion strains, locus YNL298W, strain CLA4 (second series), stronger effect = lower value
[32] = S. cerevisiae deletion strains, locus YNR030W, strain Alg12, stronger effect = lower value
[33] = S. cerevisiae deletion strains, locus YOL006C, strain TOP1, stronger effect = lower value
[34] = S. cerevisiae deletion strains, locus YPL241C, strain CIN2, stronger effect = lower value
[35] = S. cerevisiae deletion strains, locus YPR135W, strain CTF4, stronger effect = lower value
[36] = S. cerevisiae strains, strain wild type, stronger effect = lower value

Measured: normalized growth

C[C@@H](NC(=O)/C(C#N)=C/c1ccc(O)c(O)c1)c1ccccc1
inactive: [1] 0.997 | [2] 0.993 | [3] 0.983 | [4] 1.01 | [5] 0.998 | [6] 0.963 | [7] 1 | [8] 1.01 | [9] 0.978 | [10] 1 | [11] 1 | [12] 1.01 | [13] 1.01 | [14] 1.01 | [15] 0.932

CCCc1cc(=O)oc2cc(OCC(=O)OCC)ccc12
inactive: [1] 0.997 | [16] 0.971 | [17] 0.945 | [18] 0.986 | [19] 0.963 | [20] 0.985 | [21] 0.759 | [22] 0.963 | [23] 0.991 | [24] 1 | [6] 0.972 | S. cerevisiae deletion strains, locus YKL190W, strain CNB1, stronger effect = lower value 0.995 | [25] 0.925 | [26] 0.991 | [27] 0.913 | [28] 0.958 | [29] 0.883 | [30] 0.987 | [7] 1.03 | [9] 0.98 | [31] 0.961 | [13] 0.995 | [32] 0.965 | [33] 0.864 | [15] 0.922 | [34] 1.04 | [35] 0.82 | [36] 0.99

CCCc1cc(=O)oc2c1c(C)nn2-c1ccccc1
inactive: [16] 0.94 | [17] 0.954 | S. cerevisiae deletion strains, locus YDL134C, strain PPH21, stronger effect = lower value 0.938 | [18] 0.978 | [20] 0.935 | [24] 0.998 | [29] 0.921 | [7] 0.956 | [13] 0.944
active: [1] 0.932 | [19] 0.885 | [21] 0.432 | [22] 0.862 | [6] 0.869 | [25] 0.786 | [26] 0.923 | [27] 0.539 | [28] 0.744 | [30] 0.938 | [9] 0.864 | [31] 0.839 | [32] 0.875 | [33] 0.599 | [15] 0.799 | [34] 0.782 | [35] 0.552

Cc1nn(-c2cccc(Cl)c2)c2oc(=O)cc(C(F)(F)F)c12
active: S. cerevisiae deletion strains, locus YDL214C, strain PRR2, stronger effect = lower value 0.609 | S. cerevisiae deletion strains, locus YDR477W, strain SNF1, stronger effect = lower value 0.566 | S. cerevisiae deletion strains, locus YER123W, strain YCK3, stronger effect = lower value 0.342 | S. cerevisiae deletion strains, locus YER133W, strain GLC7, stronger effect = lower value 0.48 | S. cerevisiae deletion strains, locus YFR019W, strain FAB1, stronger effect = lower value 0.572 | S. cerevisiae deletion strains, locus YGR040W, strain KSS1, stronger effect = lower value 0.654 | S. cerevisiae deletion strains, locus YGR052W, strain FMP48, stronger effect = lower value 0.538 | S. cerevisiae deletion strains, locus YGR092W, strain DBF2, stronger effect = lower value 0.367 | [21] 0.154 | S. cerevisiae deletion strains, locus YHR079C, strain IRE1, stronger effect = lower value 0.231 | S. cerevisiae deletion strains, locus YHR082C, strain KSP1, stronger effect = lower value 0.508 | S. cerevisiae deletion strains, locus YJL095W, strain BCK1, stronger effect = lower value 0.359 | S. cerevisiae deletion strains, locus YJL157C, strain FAR1, stronger effect = lower value 0.467 | S. cerevisiae deletion strains, locus YJR066W, strain TOR1 (second series), stronger effect = lower value 0.552 | S. cerevisiae deletion strains, locus YJR066W, strain TOR1, stronger effect = lower value 0.343 | S. cerevisiae deletion strains, locus YKL048C, strain ELM1, stronger effect = lower value 0.753 | S. cerevisiae deletion strains, locus YKL067W, strain YNK1, stronger effect = lower value 0.705 | S. cerevisiae deletion strains, locus YKL203C, strain TOR2, stronger effect = lower value 0.614 | S. cerevisiae deletion strains, locus YLR113W, strain HOG1, stronger effect = lower value 0.35 | S. cerevisiae deletion strains, locus YLR133W, strain CKI1, stronger effect = lower value 0.545 | S. cerevisiae deletion strains, locus YLR403W, strain SFP1, stronger effect = lower value 0.393 | S. cerevisiae deletion strains, locus YML070W, strain DAK1, stronger effect = lower value 0.515 | S. cerevisiae deletion strains, locus YNL020C, strain ARK1, stronger effect = lower value 0.574 | S. cerevisiae deletion strains, locus YNL183C, strain NPR1, stronger effect = lower value 0.464 | S. cerevisiae deletion strains, locus YNL307C, strain MCK1 (second series), stronger effect = lower value 0.536 | S. cerevisiae deletion strains, locus YOL136C, strain PFK27, stronger effect = lower value 0.342 | S. cerevisiae deletion strains, locus YOR119C, strain RIO1, stronger effect = lower value 0.544 | S. cerevisiae deletion strains, locus YOR231W, strain MKK1, stronger effect = lower value 0.501 | S. cerevisiae deletion strains, locus YPL031C, strain PHO85, stronger effect = lower value 0.535 | S. cerevisiae deletion strains, locus YPL153C, strain RAD53, stronger effect = lower value 0.6 | S. cerevisiae deletion strains, locus YPL204W, strain HRR25, stronger effect = lower value 0.469 | S. cerevisiae deletion strains, locus YPL256C, strain CLN2, stronger effect = lower value 0.201
inactive: S. cerevisiae deletion strains, locus YAR019C, strain CDC15, stronger effect = lower value 0.977 | S. cerevisiae deletion strains, locus YBL105C, strain PKC1, stronger effect = lower value 0.966 | S. cerevisiae deletion strains, locus YBR135W, strain CKS1, stronger effect = lower value 0.975 | S. cerevisiae deletion strains, locus YBR136W, strain MEC1, stronger effect = lower value 0.974 | S. cerevisiae deletion strains, locus YBR160W, strain CDC28, stronger effect = lower value 0.974 | S. cerevisiae deletion strains, locus YDL017W, strain CDC7, stronger effect = lower value 0.968 | S. cerevisiae deletion strains, locus YDL028C, strain MPS1, stronger effect = lower value 0.979 | [17] 0.961 | S. cerevisiae deletion strains, locus YDL108W, strain KIN28, stronger effect = lower value 0.968 | S. cerevisiae deletion strains, locus YDL132W, strain cdc53, stronger effect = lower value 0.972 | S. cerevisiae deletion strains, locus YDR052C, strain DBF4, stronger effect = lower value 0.96 | S. cerevisiae deletion strains, locus YDR054C, strain cdc34, stronger effect = lower value 0.973 | S. cerevisiae deletion strains, locus YDR226W, strain ADK1, stronger effect = lower value 0.962 | S. cerevisiae deletion strains, locus YFL009W, strain cdc4, stronger effect = lower value 0.964 | S. cerevisiae deletion strains, locus YFL029C, strain CAK1, stronger effect = lower value 0.976 | S. cerevisiae deletion strains, locus YFR003C, strain YPI1, stronger effect = lower value 0.966 | S. cerevisiae deletion strains, locus YFR028C, strain CDC14, stronger effect = lower value 0.971 | S. cerevisiae deletion strains, locus YHR205W, strain SCH9, stronger effect = lower value 0.615 | S. cerevisiae deletion strains, locus YIL147C, strain SLN1, stronger effect = lower value 0.976 | S. cerevisiae deletion strains, locus YJL128C, strain PBS2, stronger effect = lower value 0.95 | S. cerevisiae deletion strains, locus YJR016C, strain ILV3, stronger effect = lower value 0.976 | S. cerevisiae deletion strains, locus YKL101W, strain HSL1, stronger effect = lower value 0.776 | S. cerevisiae deletion strains, locus YKL193C, strain SDS22, stronger effect = lower value 0.975 | S. cerevisiae deletion strains, locus YMR001C, strain CDC5, stronger effect = lower value 0.962 | S. cerevisiae deletion strains, locus YMR205C, strain PFK2 (second series), stronger effect = lower value 0.78 | S. cerevisiae deletion strains, locus YMR277W, strain FCP1, stronger effect = lower value 0.98 | S. cerevisiae deletion strains, locus YNL006W, strain LST8, stronger effect = lower value 0.977 | S. cerevisiae deletion strains, locus YNL161W, strain CBK1, stronger effect = lower value 0.968 | S. cerevisiae deletion strains, locus YNL207W, strain RIO2, stronger effect = lower value 0.963 | S. cerevisiae deletion strains, locus YNL222W, strain SSU72, stronger effect = lower value 0.975 | S. cerevisiae deletion strains, locus YOL078W, strain AVO1, stronger effect = lower value 0.97 | S. cerevisiae deletion strains, locus YOR061W, strain CKA2, stronger effect = lower value 0.681 | S. cerevisiae deletion strains, locus YOR329C, strain SCD5, stronger effect = lower value 0.964 | S. cerevisiae deletion strains, locus YPL209C, strain IPL1, stronger effect = lower value 0.972 | S. cerevisiae deletion strains, locus YPR025C, strain CCL1, stronger effect = lower value 0.968 | S. cerevisiae deletion strains, locus YPR106W, strain ISR1, stronger effect = lower value 0.979 | S. cerevisiae deletion strains, locus YPR111W, strain DBF20, stronger effect = lower value 0.96 | S. cerevisiae deletion strains, strain NNK1, stronger effect = lower value 0.978 | S. cerevisiae deletion strains, strain TSCII, stronger effect = lower value 0.967

O=C(O)C1C2CCC1C(O)C2 (stereo unspecified)
inactive: [1] 0.99 | [16] 1.02 | [17] 0.981 | [18] 1 | [19] 1.02 | [20] 0.998 | [21] 0.98 | [22] 0.99 | [23] 1.02 | [24] 1 | [6] 1.02 | [25] 0.967 | [26] 1.02 | [27] 1.03 | [28] 0.968 | [29] 1.01 | [30] 0.998 | [7] 0.998 | [8] 1.01 | [9] 0.976 | [31] 1 | [13] 1 | [32] 1.01 | [33] 0.972 | [15] 1.03 | [34] 0.997 | [35] 0.979 | [36] 0.967

NC(=O)c1ncn(C2OC(CO)C(O)C2O)c1O (stereo unspecified)
inactive: [1] 1.01 | [2] 1.01 | [3] 1.01 | [4] 1.01 | [5] 1 | S. cerevisiae deletion strains, locus YNL128W, strain TEP1, stronger effect = lower value 0.998 | [9] 1.02 | [10] 1 | [11] 1.01 | [12] 1 | [14] 1.02

Cc1onc(-c2c(Cl)cccc2Cl)c1NC(=O)O/N=C\c1ccc(N(C)C)cc1
inactive: [16] 0.975 | S. cerevisiae deletion strains, locus YCL061C, strain MRC1, stronger effect = lower value 0.994 | [17] 0.978 | [22] 1.02 | [6] 1.04 | [25] 0.865 | [26] 0.992 | [28] 0.956 | [30] 1.02 | [13] 0.962 | [35] 0.698 | [36] 0.956
active: [1] 0.807 | [18] 0.693 | [19] 0.338 | [20] 0.861 | [21] 0.12 | [24] 0.769 | [27] 0.0906 | [29] 0.152 | [7] 0.78 | [9] 0.907 | [31] 0.266 | [32] 0.357 | [33] 0.25 | [15] 0.624 | [34] 0.44
